{"source": "PubChem BioAssay (NCI)", "note": "The panel holds about 79,000 compounds, 15% with a hit somewhere; the sample as a whole holds those more often. A number with no mark means an inactive call. No stated cut-off is given here; in the data, active means growth inhibition above about 70%; inactive means the rest."}
{"test": "NCI Yeast Anticancer Drug Screen. Data for the bub3 strain (AID 167)", "details": "S. cerevisiae bub3 mutant strain, at 50.0 µM, active compounds read high", "method_in_brief": "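Yeast carrying a defined mutation is treated with each compound, and growth is compared with that of vehicle-exposed cells to give inhibition.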", "units": {"growth inhibition": "%"}}
{"smiles": "COc1ccc(C#N)c(-c2ccccc2)c1", "growth inhibition": -6.25}
{"smiles": "COc1c(-c2ccc(F)cc2)oc2c(CC(=O)O)cccc2c1=O", "growth inhibition": -7.6}
{"smiles": "O=S(=O)(Cl)c1cccc2c(S(=O)(=O)Cl)cccc12", "growth inhibition": -10.4}
{"test": "NCI Yeast Anticancer Drug Screen. Data for the mlh1 rad18 strain (AID 175)", "details": "S. cerevisiae mlh1 rad18 strain growth inhibition; at 50.0 µM; active compounds read high", "method_in_brief": "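Yeast w/ defined DNA-repair lesions; compound exposure; growth vs vehicle controls → % inhibition.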", "units": {"growth inhibition": "%"}}
{"smiles": "O=[N+]([O-])C(=C1NCCN1)C(Cl)=C(Cl)Cl", "growth inhibition": -26}
{"smiles": "O=C1C(=S)Nc2c(F)cccc21", "growth inhibition": 31.9}
{"smiles": "c1ccc2oc(C34OC5CC(CC(C5)O3)O4)nc2c1", "growth inhibition": 10}
{"smiles": "CCOC(=O)CCC(NC(=O)C(N)c1ccc([N+](=O)[O-])cc1)C(=O)NC(CCC(=O)OCC)C(=O)OCC", "note": "(stereo not drawn)", "growth inhibition": 4.55}
{"smiles": "C=C(/C=C/CCCC)NC(=O)OCc1ccccc1", "growth inhibition": 18.9}
{"smiles": "CC1=NN2C(=O)C(c3ccccc3)SC2=NC(C)(C)C1", "note": "(stereo not drawn)", "growth inhibition": -7.25}
{"smiles": "COc1ccc(Cc2cc3c(cc2OCC(=O)Nc2ccccn2)OCO3)cc1", "growth inhibition": 8.1}
{"smiles": "NCCCc1ccc2oc3ccccc3c2c1", "growth inhibition": 24.4}
{"smiles": "Cc1ccccc1CCCC(C(=O)O)C(=O)O", "growth inhibition": 1.75}
{"smiles": "CC(C)(C)NC(=O)Oc1ccc(Br)cc1Br", "growth inhibition": 21.2}
{"smiles": "CC(C)CCNCCC(C)C", "growth inhibition": 21.9}
{"smiles": "CCOC(=O)/C(=C\\c1ccc(OCc2ccccc2)c(OC)c1)C(=O)c1ccccc1", "growth inhibition": -15.3}
{"smiles": "COc1ccc2nc(-c3ccccc3)cc(N=[N+]=[N-])c2c1", "growth inhibition": -12}
{"smiles": "Cc1ccc(-c2n[nH]c(=O)n2N2C(=O)C=CC2=O)cc1", "growth inhibition": -59.9}
{"smiles": "CC(=O)OCCOCNC(=S)N/N=C(\\C)c1cccs1", "growth inhibition": -8.95}
{"smiles": "CN(N)C(=O)Nc1cccc(Cl)c1", "growth inhibition": 17.3}
{"smiles": "C#CC1(O)CCCCCCCCC2(CCCCCCCC1)OCCO2", "growth inhibition": 1.25}
{"smiles": "CCOC(=O)C1=C(NC(=O)C(c2ccccc2)c2ccccc2)OCC1", "growth inhibition": 7.85}
{"smiles": "Cc1cc(Cl)ccc1NC(=O)NC(C)(C)COC(=O)Nc1cccc(Cl)c1", "growth inhibition": 27.9}
{"smiles": "COc1cc(/C=C\\C(=O)c2cccc([N+](=O)[O-])c2)cc(OC)c1OC", "growth inhibition": 20.7}
{"smiles": "Cc1ccc(NC(=O)c2ccc(Cl)cc2)cc1", "growth inhibition": -3.55}
{"smiles": "CCCCCCCCCC(=O)OCC1OC(n2cc(F)c(=O)[nH]c2=O)C(N)C(OC(=O)CCCCCCCCC)C1O", "note": "(stereo not drawn)", "growth inhibition": 8.15}
{"smiles": "O=S1(=O)CCC(Br)c2ccccc21", "note": "(stereo not drawn)", "growth inhibition": -12.5}
{"smiles": "O=C(O)Cn1cc(I)c(=O)c(I)c1", "growth inhibition": -28}
{"smiles": "CC(Nc1ncccn1)Nc1ncccn1", "growth inhibition": -1.75}
{"smiles": "COc1cc(/C=C\\c2ccc(SC)cc2)cc(OC)c1OC", "growth inhibition": -57.9}
{"smiles": "COc1ccc(C2=NOC3COC4C=CC=CC4OCC23)cc1", "note": "(stereo not drawn)", "growth inhibition": -18.6}
{"smiles": "CC1CCC2(C)OC1OC2CN", "note": "(stereo not drawn)", "growth inhibition": -4.65}
{"smiles": "c1ccc(-c2nsc3ccccc23)cc1", "growth inhibition": 5.75}
{"smiles": "Fc1ccc(-c2ccc(Br)cc2)cc1", "growth inhibition": -3.65}
{"smiles": "BrCc1cccc2cccc(CBr)c12", "growth inhibition": 2.65}
{"smiles": "CCc1cccc(CC)c1NC(=S)NN", "growth inhibition": 5.55}
{"smiles": "COc1ccc(C(C)(C)C#N)cc1", "growth inhibition": 31.6}
{"smiles": "O=c1c(-c2ccccc2)coc2ccccc12", "growth inhibition": 0.15}
{"smiles": "NCCc1ccc(O)c(O)c1", "growth inhibition": 1.85}
{"smiles": "CCOC1=NC(C)C(C)N1", "note": "(stereo not drawn)", "growth inhibition": -21.1}
{"smiles": "COC(=O)C1(CC(=O)CC(=O)CC2(C(=O)OC)NC(=S)NC(=O)C2C#N)NC(=S)NC(=O)C1C#N", "note": "(stereo not drawn)", "growth inhibition": 13.8}
{"smiles": "COc1ccc(C#N)c(-c2ccccc2)c1", "growth inhibition": -12.3}
{"smiles": "COc1c(-c2ccc(F)cc2)oc2c(CC(=O)O)cccc2c1=O", "growth inhibition": -26.5}
{"smiles": "O=S(=O)(Cl)c1cccc2c(S(=O)(=O)Cl)cccc12", "growth inhibition": 16.2}
